Data taken from publication PMC4336329 (PLoS ONE, 2015).
The campaign covered roughly 310,000 compounds. About 14,000 (4.5%) showed an effect of 50% or more. Effects have a minus sign here. The sample as a whole holds a higher share of strong results than the screen did.

molecular target: human ether-à-go-go-related gene (hERG) potassium channel (human, UniProt Q12809); assay: primary screen, population patch clamp on CHO cells stably expressing hERG; higher = less effect of the substance
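Note: peak tail current of the secondary pulse compared with the same well before compound.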

human ether-à-go-go-related gene (hERG) potassium channel, sequence (Q12809 whole entry, looked up): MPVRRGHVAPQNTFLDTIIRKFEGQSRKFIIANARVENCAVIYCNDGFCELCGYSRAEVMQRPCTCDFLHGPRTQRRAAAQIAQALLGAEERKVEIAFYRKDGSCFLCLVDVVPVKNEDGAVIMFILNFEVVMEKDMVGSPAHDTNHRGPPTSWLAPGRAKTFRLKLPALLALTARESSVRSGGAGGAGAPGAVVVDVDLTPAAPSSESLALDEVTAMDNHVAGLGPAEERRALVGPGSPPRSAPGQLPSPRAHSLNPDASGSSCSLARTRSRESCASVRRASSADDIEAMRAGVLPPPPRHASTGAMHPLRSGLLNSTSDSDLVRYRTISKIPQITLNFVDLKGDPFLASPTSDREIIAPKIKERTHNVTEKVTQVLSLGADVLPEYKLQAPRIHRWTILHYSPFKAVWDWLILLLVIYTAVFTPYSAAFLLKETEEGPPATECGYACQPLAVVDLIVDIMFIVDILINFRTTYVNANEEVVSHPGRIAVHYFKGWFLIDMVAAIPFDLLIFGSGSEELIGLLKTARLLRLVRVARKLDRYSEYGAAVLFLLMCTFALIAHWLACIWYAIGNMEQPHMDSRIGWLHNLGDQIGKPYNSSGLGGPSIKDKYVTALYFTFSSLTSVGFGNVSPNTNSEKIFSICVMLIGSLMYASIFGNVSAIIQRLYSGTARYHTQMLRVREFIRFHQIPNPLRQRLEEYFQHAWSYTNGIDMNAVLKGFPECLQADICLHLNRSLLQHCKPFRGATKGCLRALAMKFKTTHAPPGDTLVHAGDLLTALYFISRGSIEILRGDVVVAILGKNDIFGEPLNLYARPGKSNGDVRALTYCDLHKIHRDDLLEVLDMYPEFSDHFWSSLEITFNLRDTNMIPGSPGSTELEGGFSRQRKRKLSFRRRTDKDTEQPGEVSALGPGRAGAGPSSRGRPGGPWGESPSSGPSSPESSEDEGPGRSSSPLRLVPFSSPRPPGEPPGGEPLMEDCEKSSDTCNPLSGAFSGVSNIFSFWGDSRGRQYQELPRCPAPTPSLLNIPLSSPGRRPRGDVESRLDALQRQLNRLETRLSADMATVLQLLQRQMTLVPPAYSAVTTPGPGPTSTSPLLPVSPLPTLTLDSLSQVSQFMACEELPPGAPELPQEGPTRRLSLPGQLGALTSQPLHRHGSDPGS

| SMILES | hERG current change (%, negative = inhibition) at 10uM [%] |
| --- | --- |
| COc1ccc(C2(C)NC(=O)N(CC(=O)Nc3ccc(C)cc3Br)C2=O)cc1OC (stereo not shown) | 1.02 |
| Oc1cccc(CCC2CCCCN2Cc2cn[nH]c2-c2ccc3c(c2)OCO3)c1 (stereo not shown) | -66.2 |
| COc1ccc(-c2cc(=O)oc3c(C)c(OC(C)C(=O)N4C[C@H]5C[C@@H](C4)c4cccc(=O)n4C5)ccc23)cc1 (stereo partly shown) | -47.2 |
| O=C1NC(=O)N(c2ccccc2F)C(=O)/C1=C/c1ccc(Sc2nc3ccccc3[nH]2)o1 | -4.03 |
| O=C(CN1C(=O)NC(Cc2c[nH]c3ccccc23)C1=O)Nc1ccccc1Br (stereo not shown) | -15.4 |
| COc1cccc(CNC(=O)C2CCCN(c3cnccn3)C2)c1 (stereo not shown) | -14.4 |
| COCCn1c(COc2ccc(C)cc2)nc2ccccc21 | -11.9 |
| COc1ccc(CN2CCSCC2)c(OC)c1C | 13.5 |
| O=C(COc1ccc(Br)cc1Cl)NC(=O)NC1CCCC1 | -9.03 |
| Cc1ccc(CNC(=O)c2cc3c(=O)n4ccccc4nc3n(Cc3ccco3)c2=N)cc1 | -75.5 |
| Cc1ccc(NC(=O)CSc2nnc(CNC(=O)c3c(F)cccc3Cl)o2)cc1 | 3.28 |
| CCOc1ccc(NC(=O)c2ccc3c(=O)n4c(nc3c2)CCCCC4)cc1 | 19.5 |
| C=CCn1c(=O)c2ccccc2n2c(SCC(=O)NC)nnc12 | -1.24 |
| CSc1nsc(SCC(=O)Nc2ccc(OC(C)=O)cc2)n1 | 4.1 |
| CC1N(C)c2cc(NC(=O)c3cccs3)c(P(=O)(Nc3ccc([N+](=O)[O-])cc3)N3CCOCC3)cc2C1(C)C (stereo not shown) | 12.2 |
| c1ccc2c(c1)CC(CN1CCNCC1)O2 (stereo not shown) | -52.3 |
| O=C(Nc1ccc(F)cc1)N1CCN(C(=O)C2CCCO2)CC1 (stereo not shown) | 2.96 |
| C/C(=N\OCC(=O)O)c1ccc(Cl)cc1 | 13.5 |
| COC(=O)CSc1nnc(COc2ccc3ccccc3c2)o1 | 19 |
| CN1CCN(c2ccc(NC(=O)COc3cccc4ccccc34)cc2)CC1 | -65.4 |
| COc1ccc(CCN(Cc2cc3cccc(C)c3[nH]c2=O)C(=O)NC2CCCCC2)cc1OC | -25 |
| COc1ccc([N+](=O)[O-])cc1NC(=O)C(C)OC(=O)c1ccccn1 (stereo not shown) | -7.61 |
| CNC(=S)N1CCN(c2ccccc2OC)CC1 | 7.94 |
| OC(COc1ccc(CNCc2cccnc2)cc1)CN1CCc2ccccc2C1 (stereo not shown) | -13.5 |
| CCNc1nc(NCC)nc(SCCOC(=O)Nc2ccccc2)n1 | -71 |

| SMILES | hERG current change (%, negative = inhibition) at 10uM [%] |
| --- | --- |
| COc1ccc(NC(=O)CCSc2ccc3ccccc3n2)cc1 | -11.7 |
| COc1ccc(OCC(O)CNCc2ccco2)cc1 (stereo not shown) | 1.32 |
| CC1(C)CC2CC(C)(CN2CC(O)COc2ccccc2)C1.O=C(O)C(=O)O (stereo not shown) | -41.5 |
| Cc1cccc(NC(=O)CC2C(=O)NCCN2C(=S)Nc2ccccc2)c1 (stereo not shown) | 1.17 |
| Cc1ccc(-c2nnc(NCc3nc4ccccc4[nH]3)c3ccccc23)cc1S(=O)(=O)N1CCCCC1.Cl | -7.08 |
| CCCCn1c(N)c(Sc2ccc([N+](=O)[O-])cc2)c(=O)[nH]c1=O | -79.5 |
| Cc1ccccc1N1CCN(C2CCCN(C(=O)c3noc4c3CCCC4)C2)CC1 (stereo not shown) | -63.5 |
| O=C(Nc1ccccc1)c1ccco1 | 15 |
| Cc1ccc(C(C)NC(=O)C23CC4CC(CC(C4)C2)C3)cc1 (stereo not shown) | 11.4 |
| O=[N+]([O-])c1cc(S(=O)(=O)N2CCOCC2)ccc1OCc1cccc(Cl)c1 | 1.31 |
| O=C(O)c1cccc(NC(=O)c2cn(-c3ccccc3)nc2-c2ccc([N+](=O)[O-])cc2)c1 | 19.5 |
| O=C(c1ccc([N+](=O)[O-])cc1[N+](=O)[O-])n1cnc2ccccc21 | -16.4 |
| COc1cc(OC)cc(C(=O)Oc2c(CN3CCOCC3)cc(Cl)c3cccnc23)c1 | -15.5 |
| O=C(CCCN1CCC(NC(=O)c2ccccc2)CC1)c1ccc(Cl)cc1 | -77.8 |
| O=C(CN1CCCCCC1)Nc1ccc(Cl)cc1F | -2.05 |
| O=C(NC1CCCCC1)N1CCCC(c2nc(-c3cccs3)no2)C1 (stereo not shown) | -10.5 |
| CCOc1ccc(CN2CCN(Cc3[nH]c4ccccc4c3C)CC2CCO)cc1 (stereo not shown) | -75.8 |
| COc1ccc2cc(CN(CCCN3CCOCC3)Cc3nnnn3C3CCCCC3)c(=O)[nH]c2c1 | -26.5 |
| O=C(NCC1CCCO1)c1ccc(NC(=O)c2ccc([N+](=O)[O-])cc2)cc1 (stereo not shown) | -2.58 |
| COc1cccc2nc3cc(C)c(C)cc3nc12 | -7.73 |
| CN(C)c1ccc(NC(=O)c2ccc(COc3cccc(Cl)c3)o2)cc1 | 0.95 |
| O=C(CCc1ccccc1)N1CCN(c2ccccc2F)CC1 | 15.9 |
| CN(CC(=O)Nc1ccccc1Br)C(=O)c1cccn1C | 16.2 |
| CN(CCN1CCOCC1)C(=O)CC1C(=O)NCCN1Cc1ccccc1F (stereo not shown) | 12 |
| O=C(NCCN1CCOCC1)c1ccc(CS(=O)(=O)c2ccc(Cl)cc2)o1 | -4.24 |

| SMILES | hERG current change (%, negative = inhibition) at 10uM [%] |
| --- | --- |
| CC1CN(CC(=O)NC(C)c2ccccc2)CC(C)O1 (stereo not shown) | 9.23 |
| CCOc1ccc(N2CC(C(=O)N3CCc4ccccc4C3)CC2=O)cc1 (stereo not shown) | -75 |
| COc1ccc(S(=O)(=O)Nc2ccc(C(F)(F)F)cc2)cc1OC | -12.4 |
| Cc1cccc(CN2CCN(Cc3ccc4nonc4c3)CC2CCO)n1 (stereo not shown) | -35.6 |
| O=C(NCC(=O)N1CCC2(CC1)NCCc1[nH]cnc12)c1ccc2ccccc2c1 | 11.7 |
| CCOCC(=O)Nc1ccc([N+](=O)[O-])cc1C | 5.75 |
| c1ccc(-c2nc(NCC3CCCO3)c3ccccc3n2)nc1 (stereo not shown) | -23.3 |
| Cc1cccc2cc(CN(CC3CCCO3)C(=O)NC3CCCCC3)c(=O)[nH]c12 (stereo not shown) | -9.99 |
| Brc1ccccc1OCCN1CCCC1 | -1.74 |
| Cc1ccc(OCc2nc(C#N)c(NCCCn3ccnc3)o2)cc1 | -56 |
| COc1cccc(Oc2ccc(S(=O)(=O)N3CCCC3)cc2[N+](=O)[O-])c1 | -57.1 |
| Cc1cc(C)n2cc(CSc3nnnn3-c3ccccc3C)nc2n1 | -58.3 |
| CCc1ccc(C(=O)COC(=O)CNC(=O)COc2ccccc2)cc1 | -57.4 |
| Cc1c(C=O)cnn1CCC(=O)O | 4.76 |
| O=C(CCN1CCCCC1)c1ccc2c(c1)OCO2 | -0.169 |
| Cc1sc2nc(CN3CCOCC3)nc(Oc3ccc(NC(=O)c4ccco4)cc3)c2c1C | -38.9 |
| O=C(NCCc1ccccc1)c1ccc(Cl)c(S(=O)(=O)N2CCCC2)c1 | -23.1 |
| COc1ccc(CN2CCC(N3CC(C)OC(C)C3)CC2)c(OC)c1.O=C(O)C(=O)O (stereo not shown) | -1.98 |
| Cl.Cn1c(=N)n(CC(O)c2ccco2)c2ccccc21 (stereo not shown) | -9.79 |
| COc1ccccc1N1CCN(C(=O)c2cc(=O)c3cc(C)ccc3o2)CC1 | -50.7 |
| CN(C)c1ncc(CN2CCC(CO)(CCCc3ccccc3)CC2)s1 | -51.3 |
| CCCCN(CCCNC(=O)C1CCN(S(=O)(=O)CC)CC1)c1ccccc1 | -51.1 |
| COc1ccc(S(=O)(=O)N2CCN(Cc3cc(OC)c(O)c(OC)c3)CC2)cc1.O=C(O)C(=O)O | 4.57 |
| COc1cc(NC(=O)COC(=O)CNC(=O)c2ccc(C)s2)cc(OC)c1 | 4.76 |
| Cc1nn(C)cc1CN1CCC(CO)(CCOc2ccccc2)CC1 | -22.6 |

| SMILES | hERG current change (%, negative = inhibition) at 10uM [%] |
| --- | --- |
| Cc1ccc(C(=O)Nc2ccc3c(c2)CCC3)cc1 | 14.7 |
| O=C(CCc1ccccn1)N1CCCC(N2CCN(c3cccc(C(F)(F)F)c3)CC2)C1 (stereo not shown) | -68.2 |
| COc1ccc(/C=C/CN2CCCC(C(=O)c3ccc(OC)c(F)c3)C2)cc1 (stereo not shown) | -94.5 |
| Cc1ccc(-c2nn3c(C)nnc3s2)cc1NCc1c(F)cccc1Cl | 2.39 |
| CC12CCC(=O)N1C(C(=O)N1CCN(S(=O)(=O)c3ccccc3F)CC1)CS2 (stereo not shown) | -30.1 |
| CC(C)(C)OC(=O)N1CCC(CC2CC(c3ccccc3)=NO2)(C(=O)NCc2ccccc2)CC1 (stereo not shown) | -18.3 |
| O=C(O)C(=O)O.O=C1CCCN1CN1CCCCC1 | 0.00358 |
| O=C(c1ccccc1)N1CCN(c2ncnc3c2cnn3-c2ccccc2)CC1 | -18 |
| CC(=O)N1CCN(c2ccc(NC(=O)c3ccc([N+](=O)[O-])cc3Cl)cc2)CC1 | -8.49 |
| COC(=O)Cc1ccc(NC(C)=O)cc1 | 8.79 |
| COc1ccc(NC(=O)c2ccc(-c3nn(C)c(=O)c4ccccc34)cc2)cc1C(N)=O | 6.4 |
| Nc1c(C(=O)c2ccc(Cl)cc2)sc2nc3c(cc12)CCC3 | 12 |
| CCOc1ccc(CCNc2cc(C)nc3ncnn23)cc1OCC | -5 |
| O=C(CSc1n[nH]c(=O)[nH]c1=O)N/N=C/c1ccccc1 | 8.14 |
| CCC(=O)N(CC)c1nc(-c2ccc(OC)cc2)cs1 | -5.81 |
| O=C1CCCN1CCCNC(=S)Nc1ccc(Cl)cc1Cl | -65.5 |
| COc1ccc(OC)c(CN2CCCC(C(=O)c3sccc3C)C2)c1 (stereo not shown) | -63.9 |
| COc1cccc(CNC(=O)CN2C(=O)COc3ccc(S(=O)(=O)N4CCCCCC4)cc32)c1 | 24.8 |
| CC(=O)c1cc(F)ccc1OCC(=O)N1CCN(c2ccc(F)cc2)CC1 | -58.2 |
| CC1=CCC2C(=O)N(CCc3c[nH]c4ccccc34)C(=O)C2C1 (stereo not shown) | -9.31 |
| COc1ccc(N(CC(=O)N2CCN(Cc3ccc4c(c3)OCO4)CC2)S(=O)(=O)c2ccc(F)cc2)cc1 | -84.6 |
| COc1ccc(-c2ccc3nnc(SCC(=O)NCC4CCCO4)n3n2)cc1 (stereo not shown) | -9.98 |
